# Compounds with a hit are over-represented: about 3.2% of the library has one in this group of screens.
# TcdB GH inh: inhibitors of Clostridioides difficile toxin B glycohydrolase; P18177; TcdB glycohydrolase enzymatic assay, plate reader; inhibition, % at 9.99 µM; hit rate 0.24% among 350,000; AID 652162; in the data active = inhibition above about 10%
# PrPC surface inh: cell surface PrPC inhibition, primary TR-FRET screen | P04156 | TR-FRET read-out | inhibition, % at 13.8 µM | hit rate 0.43% among 370,000 | AID 720596; in the data active = inhibition above about 24%; note: 0% = median of the test wells and 100% = reference compound wells
# GDH-TPI inh: GDH-TPI coupled enzyme inhibition counter-screen. AID 588335. GDH-TPI coupled enzyme counterscreen, NADH absorbance. hit rate 1.2% among 360,000. inhibition, % at 4.8 µM; in the data active = inhibition above about 30%;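 note: 0% = DMSO wells and 100% = wells lacking the enzyme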
# Y pestis TopoI: Y. pestis Topo-I inhibition via cleavage products | hit rate 0.064% among 360,000 | activity, % at 10 µM | AID 504884 | Y. pestis Topo-I cleavage product accumulation, plate reader; in the data active = activity above about 50%, passing the limit was not always enough
# Mtb FBA inh: inhibitors of M. tuberculosis fructose-bisphosphate aldolase; P9WQA3; hit rate 2.3% among 360,000; purified M. tuberculosis FBA, fluorescence read-out; inhibition, % at 1 µM; in the data active = inhibition above about 27%;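 note: 0% = vehicle and 100% = reference inhibitor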
# Active calls of the source: *; x = no result given; + = active, no number.
SMILES,TcdB GH inh,PrPC surface inh,GDH-TPI inh,Y pestis TopoI,Mtb FBA inh
OC[C@H]1[C@@H](c2ccc(-c3ccccc3F)cc2)[C@H]2CN(Cc3cncnc3)CCCCN21,0,x,x,x,x
ClCC(CNCc1ccccc1)c1ccccc1 (stereo unspecified),12*,-9,7,8,3
C[C@@H]1CCCCO[C@@H](CN(C)S(=O)(=O)c2ccccc2)[C@@H](C)CN([C@H](C)CO)C(=O)c2cc(NS(C)(=O)=O)ccc2O1,0,x,x,x,x
CC(C)C(=O)N1CCN(c2ccc(NC(=O)c3ccc([N+](=O)[O-])o3)cc2)CC1,0,-1,2,-5,-6
CC1=CN2C(=NC(=O)CC2(C)C(=O)N(CC(=O)NC2CCCC2)Cc2ccc(Cl)cc2)C=C1 (stereo unspecified),0,1,0,5,117*
CSc1nc2nc(C(F)(F)F)cc(-c3ccccc3)n2n1,x,4,24,-6,34*
O=C(Nc1cccc(-c2cn3cccnc3n2)c1)Nc1ccccc1F,0,-12,15,9,10
O=C(O)c1ccccc1NC(=S)NC(=O)c1sc2ccccc2c1Cl,2,26*,0,-13,22
COc1cc(OC)cc(-c2c(C#Cc3ccsc3)c3cc(-c4ccccc4OC)ccc3n2C)c1,1,5,39*,-1,19
CCNc1nc2nc3ccc(C)cn3c(=O)c2cc1C(=O)NCC1CCCO1 (stereo unspecified),-1,-68,-3,-11,+
CCc1ccccc1NC(=O)c1cnc2scc(C)n2c1=O,1,-6,1,9,-1
O=C(c1ccccc1F)N1CC(=O)N2[C@H](CO)[C@@H](c3ccc(-c4ccc(F)cc4)cc3)[C@H]2C1,0,x,x,x,x
CCC(=O)N1CC[C@@H]2[C@H]1c1cc(-c3ccc(OC)cc3)ccc1N(C)[C@H]2CO,11*,x,x,x,x
C[C@H]1CN([C@@H](C)CO)S(=O)(=O)c2ccc(-c3ccccc3)cc2O[C@@H]1CN(C)C(=O)Cc1ccccc1,1,x,x,x,x
BrC(/C=C\c1ccccc1)=N/Nc1nc(N2CCOCC2)nc(N2CCOCC2)n1,1,-16,45*,7,-3
COc1ccc2c(c1)[nH]c1c(C)nccc12,4,3,7,-8,151*
O=C(c1cccnc1)N1CC[C@@H]2[C@@H](CO)Nc3ccc(C4=CCCCC4)cc3[C@@H]21,0,x,x,x,x
O=C(CSc1nnc(COc2ccc(Cl)cc2)o1)N1c2ccccc2CCc2ccccc21,x,1,12,61*,0
Cc1c(-c2cccc(NC(=O)c3cccs3)c2)nc2ncccn12,1,-18,11,1,+
CCOC(=O)c1cc2c(=O)n3cccc(C)c3nc2n(CCCOC)c1=NC(=O)c1cccnc1,x,-24,20,-2,+
CCCNC(=O)C[C@@H]1CC[C@@H]2[C@@H](COc3ccc(NC(=O)c4ccc5c(c4)OCO5)cc3C(=O)N2C)O1,-1,x,x,x,x
COCCCNC(=S)N/N=C/c1ccc(O)cc1,10,-1,70*,-11,-1
CN=Cc1nc(-c2ccccc2)oc1O,x,-9,59*,6,-2
COc1ccc(-c2nc(-c3cccc(C)c3)no2)cc1OC,0,x,11,4,0
Cc1cccc(-c2ccc([C@H]3[C@H](CO)N4C(=O)CN(S(=O)(=O)c5cccc(F)c5)C[C@@H]34)cc2)c1,1,x,x,x,x
SMILES,TcdB GH inh,PrPC surface inh,GDH-TPI inh,Y pestis TopoI,Mtb FBA inh
O=C1NC(=NCc2ccccc2)S/C1=C\c1ccccc1,x,-5,43*,13,-2
COc1ccc(/C=C/C(=O)NC(=S)Nc2ccc(S(=O)(=O)Nc3nccnc3OC)cc2)cc1,x,7,49*,11,0
COc1ccc(S(=O)(=O)N[C@H]2C=C[C@@H](CC(=O)N3CCc4ccccc4C3)O[C@@H]2CO)cc1,1,x,x,x,x
O=C1c2ccc(Oc3ccc4c(c3)C(=O)N(CCCCO)C4=O)cc2C(=O)N1CCCCO,x,-7,1,22,5
CCNc1cc2oc(=O)c(CN3CCOCC3)c(C)c2cc1C,x,-3,20,-7,+
O=C(COC(=O)c1ccc(F)cc1F)c1ccc[nH]1,10*,-3,4,6,3
Cc1cc(C(=O)N/N=C/c2cccn2C)no1,0,-9,31*,-2,0
CCCCNC(=O)c1cc2c(=O)n3cccc(C)c3nc2n(Cc2ccncc2)c1=N,x,-25,-1,-2,151*
C[C@@H]1C=C[C@](Cc2ccccc2)(C(=O)NCC2CC2)N1C(=O)c1ccccc1,11*,-1,7,-5,2
CN1C(=O)c2ccc(C(=O)NCc3ccc4c(c3)OCO4)cc2C1=O,0,3,3,-9,3
CC(C)NC(=O)Nc1ccc2c(c1)C(=O)N([C@@H](C)CO)C[C@@H](C)[C@H](CN(C)C(=O)Nc1ccc(C(F)(F)F)cc1)OCCCC[C@@H](C)O2,1,x,x,x,x
